Epigenetic reg = Quantitative High-Throughput Screen for Regulators of Epigenetic Control. Potency, µM (doses to about 53.9 µM), for the others: at the top dose GFP activation, usual class: activators. AID 1865, 2009. hit rate 0.2% among 280,000. murine LDR cells, GFP reporter derepression, 30 h; note: potency is the fitted concentration of half-maximal effect; % of control where 0% means no effect; nearly all actives have a fitted effect of over 60% in size
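Murine LDR cells carrying a silenced, genomically integrated CMV-driven GFP reporter were exposed to compound for 30 hours at 37 C. After PBS washes, GFP-positive cells (20–120 um objects) were counted by laser-scanning microplate cytometry.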
Vif-APOBEC3F blk = qHTS for Inhibitors of Vif-A3F Interactions: qHTS; HeLa A3F-eYFP + Vif (tagged APOBEC3F with the HIV-1 protein that degrades it), YFP fluorescence increase; Potency, µM (top dose mostly 46.1 µM), for inactives: at the top dose activity, negative = active; hit rate 0.2% among 390,000; note: potency is the fitted concentration of half-maximal effect; % of control where 0% means no effect; nearly all actives have a fitted effect of over 65% in size
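HeLa cells stably expressing Vif plus C-terminally eYFP-tagged A3F were seeded, incubated overnight at 37 deg C, dosed with compound, incubated overnight again at 37 deg C. Yellow fluorescence (Ex 488/Em 500-530) reported blocked Vif-mediated A3F-eYFP degradation.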
Vif-APOBEC3G blk = qHTS for Inhibitors of Vif-A3G Interactions: qHTS; HeLa A3G-eYFP + Vif (tagged APOBEC3G with the HIV-1 protein that degrades it), YFP fluorescence, overnight; Potency, µM (doses to about 46.1 µM), for inactives: top-dose activity, negative = active, usual class: inhibitors; hit rate 0.076% among 410,000; AID 602310, 2012; note: potency is the fitted concentration of half-maximal effect; % is set by controls: 0 for no effect and ±100 for the full control effect; nearly all actives have a fitted effect of over 60% in size
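Read-out is eYFP fluorescence (Ex 488/Em 500-530) from Vif-expressing HeLa A3G-eYFP cells; more signal means A3G escaped Vif-mediated degradation. Cells plated overnight, compound pinned in, incubated overnight at 37 deg C.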
Apoferritin bind = qHTS Assay for Identification of Novel General Anesthetics; Potency, µM (titrated, usually from 77.5 µM), inactives show at the top dose activity change, negative = displacement, hits mostly inhibitors; apoferritin/1-aminoanthracene competitive binding, fluorescence; hit rate 0.074% among 350,000; AID 485281, 2010; Ferritin light chain (Equus caballus), P02791; note: potency is the fitted concentration of half-maximal effect; % is set by controls: 0 for no effect and ±100 for the full control effect; nearly all actives have a fitted effect of over 20% in size
Target sequence (P02791 2-175 limits assumed): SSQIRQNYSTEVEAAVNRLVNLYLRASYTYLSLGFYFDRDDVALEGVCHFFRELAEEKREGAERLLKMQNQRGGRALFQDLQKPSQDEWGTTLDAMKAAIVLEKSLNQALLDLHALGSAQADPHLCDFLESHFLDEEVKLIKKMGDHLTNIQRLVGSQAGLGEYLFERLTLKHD
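10 uM apoferritin + 50% sat. 1-AMA, PBS; cpd 10 min RT; Ex380/Em535 endpoint; normalized to free probe vs complex; 4-param Hill fit; propofol titration as pos. ctrl.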
LDHA block = qHTS assay for inhibitors of human lactate dehydrogenase; purified LDHA, NADH/diaphorase-resazurin fluorescence; active compounds read low; activity change, % (values are at about 110 or 230 µM); hit rate 0.15% among 480,000; in the data active = activity change below about -30%; inconclusive = mostly about -25% to -30%;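 note: plate controls were DMSO wells for no effect and wells without enzyme for full effect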
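Resorufin fluorescence (ex540/em590), read at 0 and 20 min after diaphorase/resazurin addition, reports the NADH left after a 5 min room-temperature reaction of 2 nM human LDH5 with 0.06 mM NADH and 0.2 mM pyruvate.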
* hit, by the source's call; ? = inconclusive; / = no result shown; ! = not confirmed by another sample. This is a sample that favours compounds with a hit; in the whole collection about 0.49% have one here. Unless noted, calls come from the whole dose curve; as a rule, active = well fitted curve in the direction sought with a large enough effect; inconclusive = small, poorly fitted or top-dose-only effect, or another doubt; inactive = no such curve, though single readings can be large; an effect the other way counts as inactive or inconclusive.

SMILES	Epigenetic reg	Vif-APOBEC3F blk	Vif-APOBEC3G blk	Apoferritin bind	LDHA block
N#Cc1c(-c2ccc(Cl)cc2Cl)nc2n(c1=O)CCS2	5%	8%	2%	-20%	-3
CC[N+]1(C)CC2CCC(C)(C1)C2(C)C (configuration not stated)	-5%	-8%	0%	2%	-31*!
O=C(COc1ccc2ccccc2c1)Nc1cnc2ccccc2c1	/	/	/	/	-33*
CCCCCCc1cc2cc(-c3nnc(-c4ccccc4O)o3)c(=O)oc2cc1O	6.3µM*	?	3.2µM*	-13%	1
COc1ccc2c(/C=C/c3cc[n+](C)cc3)c[nH]c2c1	/	13µM*	?	-5%	16
CC1(C)C(c2ccccc2)[N+](=O)C(c2ccccc2)=C(c2ccccc2)N1[O-] (configuration not stated)	/	/	/	/	2
Cc1cc(C(=O)CCl)c(C)n1Cc1ccco1	13µM*	1%	?	-19%	-7
Cc1ccc(NCC(=O)N=Nc2c(O)[nH]c3ccc([N+](=O)[O-])cc23)cc1	3%	?	-7%	-8%	23
Nc1c(C(=O)Nc2ccccc2)sc2nc3c(cc12)CN(Cc1ccccc1)CC3	6%	?	-16%	2%	-2
CCCCCCCCCN(CCCCCCCCC)c1ccc(/C=C/c2ccnc3ccccc23)cc1	/	/	1%	/	2
O=[N+]([O-])c1ccc(/C=C/C2=NN(c3ccccc3)C(c3ccco3)C2)o1 (configuration not stated)	13µM*	?	?	-14%	1
NS(=O)(=O)c1ccc(N/N=C/c2cccc(Cl)c2Cl)c([N+](=O)[O-])c1	/	/	/	/	-1
CCN(CC)c1ccc2c(Cl)c(Br)c(=O)oc2c1	11µM*	?	?	1%	4
Oc1cccc(/C=N/N2CCN(c3ccccn3)CC2)c1	0%	6%	-2%	-12%	-1
COCC(=O)Nc1cccc2ccccc12	-2%	5%	3%	4%	-1
CCCCNS(=O)(=O)c1ccc(N2CCCCS2(=O)=O)cc1	-2%	5%	7%	1%	-7
COCCc1nn2c(=O)cc(COC(=O)c3cccs3)nc2s1	1%	8%	6%	-10%	-13
COc1cnc(-c2ccccn2)nc1Oc1ccc(F)cc1F	0%	11µM*	-1%	-8%	1
CCCN(C(=O)CSc1n[nH]c(-c2ccc(OC)cc2)n1)c1c(N)n(Cc2ccccc2)c(=O)[nH]c1=O	/	25µM*	-23%	/	5
CCN1CCc2c(sc(-n3cccc3)c2C(C)NC(=O)Nc2ccc(C(=O)OC)cc2)C1 (configuration not stated)	8%	22µM*	?	-12%	-25
c1ccc(OCCn2c(COc3ccccc3)nc3ccccc32)cc1	0%	-7%	0%	10%	-5
CC1(C)Oc2ccc(/C=C/C(=O)N3CCOCC3)c(O)c2C(N2CCOCC2)C1O (configuration not stated)	0%	/	/	7%	/
COc1ccc(C)cc1NC(=O)C1CC(=O)N(CCc2ccccc2)C1 (configuration not stated)	0%	9%	-1%	-1%	-1
Nc1nnnn1/N=C/c1ccc(Br)cc1	/	-15%	-2%	-1%	-11
O=C(NC1CCCCCC1)c1ccc2c(c1)sc1nc(-c3ccccc3)cn12	1%	5µM*	0%	3%	-10
COc1cccc(C2Nc3ccc4ccccc4c3C3=C2C(=O)CCC3)c1O (configuration not stated)	/	11µM*	?	-1%	3

Assay outcomes: PubChem BioAssay, National Center for Advancing Translational Sciences (NCATS)
